Hits are enriched below; roughly 2.5% of the tested compounds scored in any of these assays.
Cruzain Triton: blocks cruzain activity in presence of Triton detergent. Potency, µM, inactives show max response, negative = inhibition, usual class: inhibitors. hit rate 0.43% among 200,000. purified cruzain, Z-FR-AMC fluorescence, 0.01% Triton. AID 1478;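 note: plate controls were neutral wells for no effect and buffer without enzyme for full effect; nearly all actives have a fitted effect of over 40% in size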
Target sequence (P25779 123-467 limits assumed): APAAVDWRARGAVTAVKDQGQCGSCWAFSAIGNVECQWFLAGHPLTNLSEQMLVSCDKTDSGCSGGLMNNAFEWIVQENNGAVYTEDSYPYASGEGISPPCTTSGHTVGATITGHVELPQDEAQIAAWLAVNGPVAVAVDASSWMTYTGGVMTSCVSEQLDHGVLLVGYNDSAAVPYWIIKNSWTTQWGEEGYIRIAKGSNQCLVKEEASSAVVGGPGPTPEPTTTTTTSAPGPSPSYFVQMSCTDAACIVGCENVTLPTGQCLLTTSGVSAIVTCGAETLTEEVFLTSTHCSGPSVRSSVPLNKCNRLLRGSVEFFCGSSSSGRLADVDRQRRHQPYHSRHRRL
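Steps: dispense cruzain (1.5 nM final) in acetate buffer pH 5.5 with DTT and 0.01% Triton X-100; pin-transfer compounds; incubate 15 min RT; add Z-FR-AMC (2 uM final); read fluorescence every 30 s, using the 60 s intensity change.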
Cruzain inh noDet: inhibitors of Trypanosoma cruzi cruzain without detergent. P25779. purified cruzain, Z-FR-AMC fluorescence, no detergent. Potency, µM, inactives show max response, negative = inhibition, most hits filed as inhibitors. hit rate 2.3% among 200,000;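 note: plate controls were enzyme without inhibitor for no effect and buffer without enzyme for full effect; nearly all actives have a fitted effect of over 40% in size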
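Purified cruzain at 1.5 nM, pre-incubated 15 min with compound at room temperature in 100 mM sodium acetate pH 5.5, 5 mM DTT, 0.00005% Triton X-100. Reaction started with 2 uM Z-FR-AMC; AMC fluorescence increase over 60 s gives rate.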
Active calls of the source: *; ? = inconclusive. Calls come from the whole dose curve; as a rule, active = well fitted curve in the direction sought with a large enough effect; inconclusive = small, poorly fitted or top-dose-only effect, or another doubt; inactive = no such curve, though single readings can be large; an effect the other way counts as inactive or inconclusive. Potency is the fitted concentration of half-maximal effect.

SMILES	Cruzain Triton	Cruzain inh noDet
Cn1cc(-c2nc3cnc(Oc4ccccc4)nc3n(C)c2=O)c2ccccc21	-2.2%	8.9%
Cc1cccc(NC(=O)c2cc3c([nH]c4ccccc43)c(C)n2)c1C	0.2%	?
Cc1noc(C)c1CSc1nc2sc(C)c(C)c2c(=O)n1-c1ccccc1	-1.0%	-13.3%
CC(=O)c1ccc2c(c1)C1C=CCC1C(c1ccncc1)N2 (centres undefined)	-10.4%	29.8%
COc1ccc(-n2c(/C=C/c3cccc4ccccc34)nc3ccccc3c2=O)cc1OC	-2.8%	?
Cc1ccc(C)c(NC(=O)c2cc(S(=O)(=O)N3CCN(c4cccc(Cl)c4)CC3)ccc2F)c1	1.1%	7.94µM*
c1ccc(CC2CCN(c3nc4ccccc4n4nnnc34)CC2)cc1	-1.3%	25.1µM*
Cc1cccc(NC(=S)N(Cc2cccs2)Cc2cc3cc(C)ccc3[nH]c2=O)c1	-6.3%	?
OC[P+](CO)(CO)CO	-6.6%	-5.2%
O=C(Nc1nc(-c2ccccc2)cs1)c1cccs1	-7.7%	1.8%
COc1ccccc1CNC(=O)c1ccc2c(c1)N(Cc1cccc(Cl)c1)C(=O)c1ccccc1S2(=O)=O	-0.4%	?
CCc1cc(C(C)=O)c(O)cc1OCCCCCC(C)(C)c1nn[nH]n1	-24.3%	?
CC1CC1C(=O)OCc1cc(=O)n2cc(Br)ccc2n1 (centres undefined)	0.8%	-3.1%
CCOc1c(Cl)cc(/C=N/NC(N)=S)cc1OC	2.51µM*	0.501µM*
Cc1cc(N)c2ccccc2[n+]1CCCCCCCCCCCCCC[n+]1c(C)cc(N)c2ccccc21	12.6µM*	20µM*
O=C(NCc1ccc2c(c1)OCO2)C1CCN(S(=O)(=O)N2CCCCC2)CC1	-3.2%	-1.3%
CC1(C)N=C(c2ccc(F)cc2)C(=O)N1CC(=O)Nc1ccccc1Cl	-1.0%	23.3%
COc1ccccc1NC(=O)CSc1nc2ccccc2c(=O)n1CCC(=O)NC1CCCCC1	1.5%	-7.7%
Cc1cccc2c1N(C(=O)CN1C(=O)c3ccccc3C1=O)C(C)(C)c1ssc(=S)c1-2	-0.8%	12.6µM*
Cn1nccc1C(=O)OCC(=O)Nc1nc(-c2ccccc2)cs1	-8.2%	-5.9%
Cc1cc2oc3c(c(=O)c2cc1C)C(c1cccc(Br)c1)N(Cc1ccco1)C3=O (centres undefined)	-3.1%	?
CCOc1ccc(S(=O)(=O)Nc2ccccc2C(=O)NCc2ccco2)cc1	-11.6%	6.2%
O=C(NCCc1ccccc1)c1cc(Sc2cccc(Cl)c2)nc2ccccc12	1.6%	-2.0%
CCC/C=C(\CCC)C(NS(=O)(=O)c1ccc(-c2ccccc2)cc1)c1ccc(C(=O)OC)cc1 (centres undefined)	1.8%	?
COc1cccc([C@@H]2Nc3ccc(C(=O)O)cc3[C@@H]3C=CC[C@@H]32)c1OC	-5.4%	-20.6%
SMILES	Cruzain Triton	Cruzain inh noDet
CCC(=O)Nc1nnc(SCC(=O)N2c3ccccc3CC2C)s1 (centres undefined)	3.55µM*	12.6µM*
CCN(CC)S(=O)(=O)c1cccc(C(=O)Nc2ccccc2C(=O)Nc2ccc(OC)cc2)c1	-4.6%	13.8%
COc1cccc(/C=C/c2nc(C#N)c(N3CCN(C)CC3)o2)c1	25.1µM*	3.16µM*
Cc1ccc(C)n1NC(=O)c1ccc(Cl)cc1Cl	-2.1%	12.6µM*
CCOC(=O)NC(=O)CSc1nc(C)cc(C(F)(F)F)c1C#N	-2.9%	-0.2%
COC(=O)[C@@H]1C[C@H]1[C@@H](NC(=O)Oc1ccc(F)cc1)c1ccccc1	-3.7%	-2.1%
CCOC(=O)c1c(-c2ccccc2)csc1NC(=O)c1cc(-c2ccc(C)c(F)c2)on1	-3.5%	2.5%
COc1ccc(OCC(=O)NCC2(N3CCN(C)CC3)CCCCC2)cc1	0.6%	-8.8%
CCOC(=O)c1ccc(N2C(=O)c3n[nH]c(-c4cccs4)c3C2c2ccc(Cl)cc2Cl)cc1 (centres undefined)	-1.2%	20µM*
COc1ccc2c(c1)C1C=CCC1C(c1cc3c(cc1Br)OCO3)N2 (centres undefined)	-3.9%	25.1µM*
Cc1ccc2ccc3cc(C(=O)N4CCN(c5ccccc5F)CC4)nc3c2[nH]1	-2.3%	-22.0%
O=C(O)c1cc2c(ccc3ccccc32)oc1=O	?	10µM*
CCCCCC(=O)/C=C/C=C\CCCCCCCC(=O)O	2.9%	3.7%
CNC(=O)c1cc2c(=O)n3cccc(C)c3nc2n(C(C)C)c1=N	25.1µM*	?
CCc1cccc(NC(=O)Cn2nc(C)c3sc4ccccc4c3c2=O)c1	-7.8%	?
CC(=O)c1ccc(N2C(=O)N(CC(=O)c3ccc(C)cc3)c3ccccc3S2(=O)=O)cc1	-0.3%	?
COc1ccc(N2C(=O)CS(=O)(=O)C23C(=O)N(Cc2ccccc2F)c2ccccc23)cc1Cl (centres undefined)	-1.9%	2µM*
CCN(C#N)c1nc(NC(C)C)nc(NC(C)C)n1	0.1%	7.0%
COc1ccc(Nc2oc(/C=C/c3ccccc3OC)nc2C#N)cc1	-1.5%	?
C=CCSc1nnc(NC(=O)CSc2nc3ccccc3o2)s1	7.8%	15.8µM*
COc1cc(/C=N/NC(=O)CSc2nc3ccccc3n2C)cc(OC)c1OC	-4.0%	4.6%
CC(/C=N/NC(=O)c1cc(-c2ccc(Cl)cc2)nc2ccccc12)=C\c1ccco1	-2.0%	7.94µM*
O=C(Cn1cnc2c(cnn2-c2ccc(Cl)cc2)c1=O)NCCc1ccccc1	-1.3%	25.1µM*
COc1ccc(-c2noc(CSc3nc4sc(C)c(C)c4c(=O)n3-c3ccccc3)n2)cc1OC	0.0%	-17.6%
Cc1nc(NC(=O)/C=C/c2ccccc2)sc1C(=O)Nc1ccc(Cl)cc1	5.8%	1.1%
SMILES	Cruzain Triton	Cruzain inh noDet
COc1cccc(NC(=O)CSc2nc(=O)n(Cc3ccco3)c3c2CCC3)c1	-3.7%	-14.1%
CCCCN=C1NN=C(c2cc3ccccc3o2)CS1	-9.4%	7.94µM*
Cc1ccc2c(CC(=O)Nc3ccc(S(=O)(=O)N4CCCCC4C)cc3)coc2c1 (centres undefined)	-5.5%	25.1µM*
Cc1ccc(NC(=O)c2nc[nH]c2C(=O)Nc2ccc(C)cc2)cc1	3.3%	7.94µM*
O=C1/C(=C/c2ccc(N3CCCC3)cc2)NC(=S)N1C1CC1	-5.3%	4.2%
Cc1cc(NC(=O)CSc2nc(C3CC3)nc3sc(C)c(C)c23)no1	-0.7%	-10.9%
COc1ccc2[nH]c3c(c2c1)CCNC3=O	-3.0%	-2.7%
O=C(NCc1ccco1)c1sc2cc(Cl)ccc2c1Cl	?	25.1µM*

Screening data as filed in PubChem.
